Screens (PubChem BioAssay)
PfHsp90 yeast 2: inhibits growth of yeast expressing Plasmodium falciparum Hsp90; hit rate 0.32% among 310,000; inhibition, % at 9.4 µM; S. cerevisiae expressing PfHsp90, BacTiter-Glo ATP, 48 h; yeast lacking PDR1 and PDR3 efflux regulators; AID 504621;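 active = every replicate shows inhibition above about 80%, whatever the replicate mean, limit read from the data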;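 note: 0% = DMSO neutral controls and 100% = 20 µM radicicol positive controls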
phage Ecoli inh: E. coli growth loss with phage present. AID 651602. growth absorbance. hit rate 0.26% among 360,000. inhibition, % at 11.9 µM; in the data active = inhibition above about 11%
E coli growth-1: blocks Escherichia coli growth | OD600, 23 h; hits give low values | OD600 absorbance (concentration not given with the values) | hit rate 0.21% among 330,000;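 active = OD600 absorbance below the run mean of sample wells minus 3.6 SD, in any replicate, cut at about 0.56 in these data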
AddAB inh: less growth of phage-infected E. coli with AddAB. hit rate 0.29% among 330,000. E. coli expressing H. pylori AddAB, absorbance growth. inhibition, % at 11.9 µM; in the data active = inhibition above about 12%;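 note: 0% = vehicle wells of infected cells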
E coli growth-2: reduces bacterial viability in AddAB counter-screen | E. coli V3065 growth, OD600 absorbance, 18 h | inhibition, % at 11.9 µM | hit rate 0.27% among 330,000 | AID 449728;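 active = inhibition above the campaign's mean inhibition across all tested compounds plus 3 SD, cut at about 9.9% in these data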;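 note: uninfected addAB+ strain grown without phage in ampicillin broth; 0% = DMSO wells and 100% = ciprofloxacin 0.95 µg/ml wells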
Tat export inh: inhibitors of E. coli Tat protein transport; inhibition, % at 10 µM; E. coli MC4100 TorA-mCherry Tat export, fluorescence; hit rate 0.036% among 340,000;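 active = mean replicate inhibition at least 50% and at least half of replicates individually reaching 50%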;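 note: exported cargo escapes ClpAP degradation while cytoplasmic cargo is degraded and loses fluorescence; 0% = median of neutral control wells and 100% = median of NaSCN control wells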
Starred values were filed as active, the others as inactive; x = no result shown; + = active, no number. An excerpt weighted towards active compounds, which were near 0.69% of everything screened.

SMILES	PfHsp90 yeast 2	phage Ecoli inh	E coli growth-1	AddAB inh	E coli growth-2	Tat export inh
CC(=O)OC1C(=O)OCC23CCC4(C)OC4C2OC2CC(OC(=O)C=CC=CC(=O)OCCC1C)C3(C)C21CO1 (stereo not drawn)	131.0*	2.2	x	x	x	2.7
O=c1c2ccccc2nc(-c2ccc(-c3ccccc3)cc2)n1-c1ccncc1	107.0*	1.7	0.69	3.6	-0.4	3.5
CCn1nc(-c2cccs2)nc2c(=O)n(C)c(=O)nc1-2	107.7*	x	0.624	x	x	-7.5
CC(=NNC(=S)N1CC2CCC(CC2)C1)c1nccs1	121.4*	1.7	x	x	x	3.7
CC(=O)OC1(C)CC(C)C(=O)C(C(O)CC2CC(=O)NC(=O)C2)C1 (stereo not drawn)	105.2*	1.6	x	x	x	-0.3
c1ccc2c(c1)[IH]c1ccccc1-2	30.3	100.8*	x	x	x	7.5
COC(=O)C1=C(c2ccc(OC)c(OC)c2)CC2CCC1N2C(=O)NCc1ccco1 (stereo not drawn)	x	x	0.648	x	x	x
Oc1ccc(Cl)c(Cl)c1Cl	-16.6	3.4	0.521*	0.2	-1.1	-2.7
C[C@@H]1C[C@@H]([C@H](O)CC2CC(=O)NC(=O)C2)C(=O)[C@@H](C)C1	+	1.5	x	2.7	0.2	7.9
Cc1[nH]c2ccc(OC(F)(F)F)cc2c1CCNCc1cccc([N+](=O)[O-])c1	-2.7	2.1	0.645	2.9	1.7	0.9
Clc1ccc(COC(Cn2ccnc2)c2ccc(Cl)cc2Cl)c(Cl)c1 (stereo not drawn)	81.1*	0.4	0.642	-2.5	0.2	5.7
Cc1ccc(-c2nc3ccccc3c(=O)n2-c2ccncc2)cc1	17.8	0.8	0.719	1.0	-1.4	2.0
COC(=O)C1=C(c2ccccc2OCc2ccccc2)CC2CCC1N2C(=O)NCc1cccc(C(F)(F)F)c1 (stereo not drawn)	x	x	0.693	x	x	x
COC(=O)C1=C(c2ccccc2)CC2CCC1N2C(=O)NCc1ccc(C(F)(F)F)cc1 (stereo not drawn)	x	x	0.704	x	x	x
O=[N+]([O-])/C=C/c1c(Cl)cccc1Cl	144.8*	2.0	x	x	x	-1.4
CCOC(=O)c1c(-n2c(C)cc(C=C3C(=O)NC(=S)NC3=O)c2C)sc2c1CCCC2	108.6*	x	0.681	0.8	1.3	14.9
COC(=O)C1=C(c2cccc(OC)c2OC)CC2CCC1N2C(=O)NC1CC1 (stereo not drawn)	x	x	0.676	x	x	x
O=C1C=CC(=O)C2C1C1(Cl)C(Cl)=C(Cl)C2(Cl)C1(Cl)Cl (stereo not drawn)	91.9*	5.5	0.512*	x	x	-6.9
Cc1[nH]c2ccc(OC(F)(F)F)cc2c1CCNCc1ccc(Cl)cc1	6.4	1.6	0.502*	x	x	-9.4
O=[N+]([O-])c1c(Cl)c(Cl)c(Cl)c(Cl)c1Cl	-4.7	0.7	x	x	x	-5.2
CCOC(=O)c1c(-n2c(C)cc(/C=C3/C(=O)NC(=O)N(CC)C3=O)c2C)sc2c1CCCC2	-11.3	-0.3	0.767	-0.2	-1.6	-9.4
COC(=O)C1=C(c2ccc(F)cc2OCc2ccccc2)CC2CCC1N2C(=O)NCc1ccc(C(F)(F)F)cc1 (stereo not drawn)	x	x	0.71	x	x	x
Cc1cc(O)ccc1Cl	x	2.1	x	x	x	x
Cn1c(O)c(C(=Nc2ccc(F)cc2)c2ccccc2Cl)c(=O)n(C)c1=O	106.2*	1.2	0.647	2.1	0.7	1.3
COC(=O)C1=C(c2ccc(C(C)=O)cc2)CC2CCC1N2C(=O)NCCO (stereo not drawn)	x	x	0.701	x	x	x
SMILES	PfHsp90 yeast 2	phage Ecoli inh	E coli growth-1	AddAB inh	E coli growth-2	Tat export inh
Nc1cc(Cl)c2nonc2c1[N+](=O)[O-]	8.7	6.8	0.437*	5.9	7.5	-20.6
CCn1nc(/C=C/c2ccccc2)nc2c(=O)n(C)c(=O)nc1-2	74.8	4.8	0.619	x	x	-8.2
COC(=O)C1=C(c2ccc(C(C)=O)cc2)CC2CCC1N2C(=O)NCc1ccc2c(c1)OCO2 (stereo not drawn)	x	x	0.65	x	x	x
Cn1c(O)c(C(=NCCN2CCCCC2)c2ccccc2Cl)c(=O)n(C)c1=O	x	2.2	0.694	3.7	2.2	1.1
CC(O)C1C=CC=CC(=O)OC2CC3OC4C5OC5(C)CCC4(COC(=O)C4OC4(C)C(O)CO1)C2(C)C31CO1 (stereo not drawn)	-4.3	2.0	x	x	x	3.8
C=C(COC(=O)CCC(=O)O)CC1CC(O)[C@]2(C)OC3CC4OC5C[C@]6(C)O[C@]7(C)CCC8OC9C[C@]%10(C)OC%11C(C)=CC(=O)OC%11CC%10OC9CC(C)C8OC7CC6O[C@]5(C)CC=CC4OC3CC2O1 (stereo partly drawn)	x	x	0.693	x	x	x
